From PubChem BioAssay (NCATS)
Results filed as inconclusive are left out. Activity calls are given as the source filed them. Unless noted, the call rests on the fitted dose curve; in most records, active means well fitted curve in the direction sought with a large enough effect; inconclusive means small, poorly fitted or top-dose-only effect, or another doubt; inactive means no such curve, though single readings can be large; an effect the other way counts as inactive or inconclusive.

Tests used:
[1] = Cell Viability - BJ (AID 421; calls by dose curve;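 further: potency means the concentration at half of the fitted maximal effect; cells exposed to compound for 40 hours at 37 °C before readout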); details: BJ fibroblast viability, qHTS
Procedure, shortened: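 Quantitative HTS: ATP depletion in BJ cells after 40 hr compound exposure in complete culture medium, detected with CellTiter-Glo; AC50 from standard Hill fits.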

[2] = Cell Viability - Jurkat (AID 426;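 active means dose-dependent loss of cell ATP signal giving a full or clear fitted curve, ranked by lower potency value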; further: potency means the concentration at half of the fitted maximal effect); details: qHTS
Procedure, shortened: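 Jurkat (clone E6-1, human T-cell leukemia) cells, 5000/well in complete medium, were exposed to compound for 40 hr at 37 °C. Viability was read as intracellular ATP by CellTiter-Glo luminescence; AC50 came from Hill fits of concentration-response data.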

[3] = Cell Viability - Hek293 (AID 427;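 active means compounds whose dose-response curve shows a full or clear partial loss of cell viability, called from curve shape rather than a numeric limit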;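 further: potency means the concentration at half of the fitted maximal effect; cells exposed to compound for 40 hours at 37 °C before reading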); details: qHTS
Procedure, shortened: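 AC50 values derive from Hill-modelled concentration-response of ATP-based luminescence, normalized between DMSO-only and 100 uM tamoxifen controls. Cells were exposed in complete culture medium for 40 hr at 37 °C before detection.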

[4] = Cell Viability - HepG2 (AID 433; calls by dose curve;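 further: potency means the concentration at half of the fitted maximal effect; potency for ATP loss meaning cytotoxicity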); details: qHTS
Procedure, shortened: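 Cytotoxicity is scored as loss of intracellular ATP in HepG2 cells exposed to compounds for 40 h. Concentration-response curves, normalized to DMSO and 100 uM tamoxifen, give AC50 values.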

[5] = Cell Viability - MRC5 (AID 434; calls by dose curve;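 further: potency means the concentration at half of the fitted maximal effect; potency reflects cytotoxicity seen as loss of intracellular ATP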); details: MRC5 lung fibroblast viability, qHTS
Procedure, shortened: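 MRC5 normal human lung fibroblasts, 1500 cells/well, exposed to compound for 40 hr at 37 C. Cellular ATP was read by CellTiter-Glo luminescence; data normalized to DMSO and 100 uM tamoxifen, with AC50 from Hill fits.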

[6] = Cell Viability - SK-N-SH (AID 435; calls by dose curve;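 further: potency means the concentration at half of the fitted maximal effect; compound exposure lasted 40 h at 37 °C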); details: SK-N-SH neuroblastoma cell viability qHTS
Procedure, shortened: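 Cells seeded at 1500 per well and incubated 5 hr at 37 °C. Compound added, then 40 hr at 37 °C. CellTiter-Glo added, 20 min at room temperature, luminescence read.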

[7] = Cell Viability - N2a (AID 540); details: N2a mouse neuroblastoma cell viability; at 92.2 µM (top of the series);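 further: plate controls were DMSO alone for no effect and tamoxifen control for full effect; nearly all actives have a fitted effect of over 45% in size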
Procedure, shortened: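 Mouse neuroblastoma N2a cells (1500/well) were preincubated 5 hr at 37 °C, then exposed to compounds for 40 hr at 37 °C in complete medium. Viability was read as intracellular ATP by CellTiter-Glo luminescence; AC50 from Hill fits.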

[8] = Cell Viability - SH-SY5Y (AID 544); details: SH-SY5Y neuroblastoma cell viability; viability change, negative = cytotoxic: at 92.2 µM (top of the series); further: nearly all actives have a fitted effect of over 55% in size
Procedure, shortened: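 Human neuroblastoma SH-SY5Y cells (1500/well) in complete medium were exposed to compounds for 40 hr at 37 °C; intracellular ATP was then quantified by CellTiter-Glo luminescence after 20 min at room temperature. AC50 came from Hill-equation concentration-response fits.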

[9] = Cell Viability - Renal Proximal Tubule (AID 545); details: renal proximal tubule cells viability; at 91.7 µM (top of the series), primary cells of rat origin unless noted; further: nearly all actives have a fitted effect of over 40% in size
Procedure, shortened: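 Cytotoxicity is scored as a concentration-dependent drop in cellular ATP in primary rat renal proximal tubule cells exposed for 40 hr. AC50 derives from Hill modelling.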

[10] = Cell Viability - Mesenchymal (AID 546);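 further: cells exposed to compound for 40 hours before reading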
Procedure, shortened: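 Human kidney mesenchymal cells from normal renal glomeruli, 1000 cells/well, rested 5 hr at 37 °C, then treated 40 hr at 37 °C in complete medium. Cellular ATP read by CellTiter-Glo luminescence; AC50 from Hill-equation fits.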

[11] = Cellular Toxicity (caspase-3) HepG2 (AID 654);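 further: cells exposed to compound for 16 hours before reading; 0% = DMSO alone and 100% = caspase signal from 100 µM tamoxifen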
Procedure, shortened: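 HepG2 cells (1500/well) in complete medium were treated with compounds for 16 hr at 37 °C. Caspase-3/7 activity was then read as luminescence from peptide-aminoluciferin cleavage. AC50 came from Hill fits, normalized to DMSO and 100 uM tamoxifen.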

[12] = Cellular Toxicity (caspase-3) Jurkat (AID 655); details: Jurkat caspase-3 activation, luminescence, DMSO = 0%, tamoxifen = 100%; at 92.2 µM (top of the series);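 further: cells exposed to compound for 16 h at 37 °C before reading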
Procedure, shortened: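 Caspase 3/7 activation is scored as increased luminescence in Jurkat cells cultured with compound for 16 hours in complete medium. AC50 values come from Hill fits of qHTS concentration-response data normalized to DMSO and 100 uM tamoxifen controls.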

[13] = Cellular Toxicity (caspase-3) HUV-EC-C (AID 656)
Procedure, shortened: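 Read-out: luminescence proportional to caspase 3/7 activity, measured 20 min after adding Caspase-Glo 3/7 reagent. Cells (HUV-EC-C) had received compound for 16 hr at 37°C. Increases relative to DMSO and 100 uM tamoxifen gave concentration-response AC50 values.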

[14] = Cellular Toxicity (caspase-3) SHSY5Y (AID 657)
Procedure, shortened: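 Cells plated and incubated 5 h at 37 °C, dosed over a concentration range, incubated 16 h, then given Caspase-Glo 3/7 reagent for 1 h at room temperature before luminescence reading. Staurosporine (10 uM) defined full stimulation.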

[15] = Cellular Toxicity (caspase-3) BJ (AID 658)
Procedure, shortened: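 BJ human foreskin fibroblasts, 1000 cells/well, treated 16 hours at 37 °C in complete medium; caspase 3/7 activity by Caspase-Glo luminescence after 1 hr at room temperature. Normalized to DMSO and 10 uM staurosporine; AC50 from Hill fits.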

[16] = Cellular Toxicity (caspase-3) MRC-5 (AID 659)
Procedure, shortened: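 MRC-5 human normal lung fibroblasts, 1500 cells/well, treated 16 h at 37 °C in complete medium. Caspase 3/7 measured by Caspase-Glo luminescence after 1 h at room temperature. Normalized to DMSO and 10 uM staurosporine; AC50 from Hill fit.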

[17] = Cellular Toxicity (caspase-3) Mesangial (AID 660)
Procedure, shortened: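 Human renal glomerular mesangial cells (1000/well) were treated with compounds for 16 h at 37 °C in complete medium, then caspase 3/7 activity was read by Caspase-Glo luminescence. Data were normalized to DMSO and 100 uM tamoxifen; AC50 from Hill fits.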

[18] = Cellular Toxicity (caspase-3) SK-N-SH (AID 661)
Procedure, shortened: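 SK-N-SH human neuroblastoma cells (1500/well) were treated with compounds for 16 hr at 37 °C in complete medium; caspase 3/7 activity was read by Caspase-Glo luminescence. AC50 came from Hill fits of data normalized to DMSO and 10 uM staurosporine.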

[19] = Cellular Toxicity (caspase-3) H-4-II-E (AID 663);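 further: cells exposed to compound for 16 hr before readout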
Procedure, shortened: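 Rat hepatoma H-4-II-E cells (1500/well) plated 5 hr, then exposed to compound titrations for 16 hr at 37 °C. Caspase-Glo 3/7 luminescence read after 20 min at RT; data normalized to DMSO and 100 uM tamoxifen, AC50 from Hill fits.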

[20] = Cellular Toxicity (caspase-3) Hek293 (AID 664);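 further: cells exposed to compound for 16 h at 37 °C before readout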
Procedure, shortened: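 HEK293 cells were exposed to compounds in complete medium for 16 hr at 37 °C, then caspase-3/7 activity was read by Caspase-Glo 3/7 luminescence after 20 min at room temperature. Data normalized to DMSO and 100 uM tamoxifen; AC50 from Hill fits.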

[21] = Cellular Toxicity (caspase-3) N2a (AID 665); details: N2a cells, luminescence, normalized: DMSO 0%, 10 µM staurosporine 100%; at 92.2 µM (top of the series);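 further: compound exposure lasted 16 h at 37 °C before readout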
Procedure, shortened: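 Mouse N2a neuroblastoma cells (1500/well) were treated with compounds for 16 h at 37 °C, then caspase-3/7 activity was read by Caspase-Glo luminescence after 1 h at room temperature. Data were normalized to DMSO and 10 uM staurosporine; AC50 from Hill fits.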

[22] = Cellular Toxicity (caspase-3) NIH 3T3 (AID 666);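 further: caspase signal read after 16 h compound exposure; 0% = DMSO basal and 100% = 100 µM tamoxifen stimulation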
Procedure, shortened: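 Mouse NIH 3T3 fibroblasts (1000 cells/well) were treated with compound for 16 hr at 37°C in complete medium; caspase-3/7 activity was read by Caspase-Glo luminescence. Normalized to DMSO and 100 uM tamoxifen; AC50 from Hill fits.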

[23] = Cellular Toxicity (caspase-3) Renal Proximal Tubule (AID 667); details: renal proximal tubule cells; at 91.7 µM (top of the series), primary cells freshly taken from rat, solvent-only wells 0%, staurosporine 100% unless noted;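 further: cells exposed to compound for 16 hours at 37 °C before detection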
Procedure, shortened: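 In qHTS format, rat primary proximal tubule cells seeded at 1000 per well are exposed to compounds for 16 hours at 37 °C. An increase in Caspase-Glo 3/7 luminescence indicates caspase activation.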

CCCCOC(=O)c1ccccc1C(=O)OCCCC
inactive: Potency [1] > 92 µM | Potency [2] > 92 µM | Potency [3] > 92 µM | Potency [4] > 92 µM | Potency [5] > 92 µM | Potency [6] > 92 µM | activity change, negative = cytotoxicity [7] -7.34% | Potency [8] | activity change, negative = cytotoxicity [9] 1.09% [at 91.7 µM] | outcome [10] | outcome [11] | caspase-3 activation [12] -1.56% | outcome [13] | outcome [14] | outcome [15] | outcome [16] | outcome [17] | outcome [18] | outcome [19] | outcome [20] | caspase-3 activation [21] -1.36% | outcome [22] | caspase-3 activation [23] -0.0975% [at 91.7 µM]
